Where “and” joins values, the source holds several entries; their conditions need not be identical. Equal entries are not always repeated. Results filed as inconclusive are left out. A structure can be active in one record and inactive in another. Calls of active or inactive are those of the source. Unless noted, calls come from the whole dose curve; as a rule, active = well fitted curve in the direction sought with a large enough effect in the repeat runs; inconclusive = weak or mixed curves; inactive = no such curve, though single readings can be large; an effect the other way counts as inactive or inconclusive.
Tests used:
[1] = qHTS assay to identify small molecule antagonists of the sonic hedgehog signaling (Shh) pathway (AID 1259369; calls by dose curve; note: nearly all actives have a fitted effect of over 45% in size; note: potency is the fitted concentration of half-maximal effect); conditions: NIH/3T3 Gli1-Luc reporter, Shh antagonist, luminescence 24 h; series mostly up to 92.4 µM
How it was run: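 Stable Gli1-Luc reporter NIH/3T3 clone; quantitative HTS in stimulated mode with conditioned medium. Luminescence measured after 24hr compound treatment at 37 C.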

[2] = qHTS assay to identify small molecule agonists of the androgen receptor (AR) signaling pathway in the presence of an antagonist - cell viability counter screen (AID 1259379); conditions: MDA-kb2 viability, CellTiter-Fluor, 16 h; series mostly up to 92.4 µM;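 note: MDA-kb2 human breast cancer cells carrying an MMTV luciferase reporter; nearly all actives have a fitted effect of over 25% in size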
How it was run: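 Nilutamide-containing (3.0uM final) MDA-kb2 cultures, 3,000 cells/well, were treated with compounds across 15 concentrations. After 16 hr at 37C with no CO2, cell viability was determined by CellTiter-Fluor fluorescence in the luciferase assay wells.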

[3] = qHTS assay to identify small molecule antagonists of the estrogen receptor beta (ER-beta) signaling pathway - cell viability counter screen (AID 1259382); conditions: ER-beta-UAS-bla HEK293T viability, CellTiter-Glo luminescence, 16 h; series mostly up to 92.4 µM;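 note: HEK293T cells carrying ER-beta-UAS-bla reporter stimulated with estradiol; nearly all actives have a fitted effect of over 55% in size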
How it was run: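 Viability is scored by CellTiter-Glo luminescence (30 min, room temperature) in ER-beta-UAS-bla HEK293T wells already read for reporter fluorescence. Compound exposure lasts 16 hr at 37C alongside 1nM 17-beta-estradiol in charcoal-stripped serum medium.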

[4] = biological target: Estrogen receptor (Homo sapiens) (UniProt P03372); test: qHTS assay to identify small molecule agonists of the estrogen receptor alpha (ER-alpha) signaling pathway in the presence of an antagonist (AID 1259383; calls by dose curve; note: top concentration of the series differs between compounds; nearly all actives have a fitted effect of over 15% in size); conditions: VM7Luc4E2 cells, ERE-luciferase, +ICI-182,780, 22 h; series mostly up to 92.4 µM
Estrogen receptor (Homo sapiens), sequence (P03372 whole entry, looked up): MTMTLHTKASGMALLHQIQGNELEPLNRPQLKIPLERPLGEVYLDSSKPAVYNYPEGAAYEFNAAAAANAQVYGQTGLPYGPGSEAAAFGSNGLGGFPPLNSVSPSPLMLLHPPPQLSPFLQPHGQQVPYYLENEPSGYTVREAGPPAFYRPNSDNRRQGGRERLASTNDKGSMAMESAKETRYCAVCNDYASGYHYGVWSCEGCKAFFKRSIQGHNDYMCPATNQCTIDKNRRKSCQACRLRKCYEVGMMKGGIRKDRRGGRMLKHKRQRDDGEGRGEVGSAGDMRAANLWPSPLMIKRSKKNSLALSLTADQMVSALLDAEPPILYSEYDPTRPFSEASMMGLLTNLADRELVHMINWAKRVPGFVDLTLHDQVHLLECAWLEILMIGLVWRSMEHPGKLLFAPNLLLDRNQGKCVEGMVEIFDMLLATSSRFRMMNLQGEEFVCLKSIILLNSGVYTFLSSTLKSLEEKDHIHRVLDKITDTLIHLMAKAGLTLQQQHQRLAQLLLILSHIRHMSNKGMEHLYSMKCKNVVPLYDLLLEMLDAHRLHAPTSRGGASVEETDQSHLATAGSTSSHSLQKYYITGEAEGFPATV
How it was run: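 Readout was ERE-driven luciferase luminescence in VM7Luc4E2 cells, which express full-length ER-alpha endogenously. Compounds were tested at 15 concentrations for 22hr alongside 10.0nM ICI-182,780 (final concentration).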

[5] = qHTS assay to identify small molecule agonists or antagonists of the thyroid stimulating hormone receptor (TSHR) signaling pathway - wild type cell line counter screen (AID 1259384; calls by dose curve); conditions: HEK293 wild type, cAMP HTRF counter-screen; series mostly up to 92.4 µM
How it was run: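 Wild-type HEK293 cells were plated 18 h at 37 C/5% CO2, pin-dosed with compound plus Ro20-1724 medium, held 30 min at room temperature, then given cAMP-d2 and anti-cAMP-cryptate; fluorescence was read after 1 h. Fifteen concentrations, triplicate.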

[6] = biological target: Thyrotropin receptor (Homo sapiens) (UniProt P16473); test: qHTS assay to identify small molecule antagonists of the thyroid stimulating hormone receptor (TSHR) signaling pathway (AID 1259385; calls by dose curve; note: nearly all actives have a fitted effect of over 20% in size); conditions: TSHR-HEK293 cAMP HTRF, TSH-stimulated antagonist mode; series mostly up to 92.4 µM
Thyrotropin receptor (Homo sapiens), sequence (P16473 whole entry, looked up): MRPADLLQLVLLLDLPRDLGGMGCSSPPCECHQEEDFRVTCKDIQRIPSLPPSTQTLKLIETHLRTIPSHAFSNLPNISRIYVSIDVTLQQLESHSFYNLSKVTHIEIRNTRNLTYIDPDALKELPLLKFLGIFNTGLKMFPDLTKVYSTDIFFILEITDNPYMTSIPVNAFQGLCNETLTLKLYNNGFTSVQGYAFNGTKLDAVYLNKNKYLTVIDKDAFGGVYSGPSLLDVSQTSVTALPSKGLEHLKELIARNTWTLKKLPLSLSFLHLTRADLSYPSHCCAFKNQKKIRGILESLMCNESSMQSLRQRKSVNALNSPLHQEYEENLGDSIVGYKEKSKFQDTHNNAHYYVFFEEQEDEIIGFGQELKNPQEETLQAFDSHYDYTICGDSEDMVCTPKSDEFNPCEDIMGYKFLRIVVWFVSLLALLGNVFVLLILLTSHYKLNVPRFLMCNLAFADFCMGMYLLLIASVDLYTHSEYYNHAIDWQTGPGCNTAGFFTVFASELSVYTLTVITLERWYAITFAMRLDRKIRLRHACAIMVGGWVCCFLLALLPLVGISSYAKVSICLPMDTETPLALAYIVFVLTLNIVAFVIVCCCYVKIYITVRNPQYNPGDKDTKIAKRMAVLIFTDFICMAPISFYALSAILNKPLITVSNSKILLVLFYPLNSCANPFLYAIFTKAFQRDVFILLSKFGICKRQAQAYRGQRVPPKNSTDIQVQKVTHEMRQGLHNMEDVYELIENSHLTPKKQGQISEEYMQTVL
How it was run: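 TSHR-HEK293 cells were plated and held 18 h at 37C/5% CO2, then given compound plus Ro20-1724 and stimulated with TSH at 1.5 ng/mL final. After 30 min at room temperature, cAMP was detected with cAMP-d2/anti-cAMP-cryptate (1 h) by fluorescence.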

[7] = qHTS assay to identify small molecule agonists of the estrogen receptor alpha (ER-alpha) signaling pathway in the presence of an antagonist - cell viability counter screen (AID 1259386); conditions: VM7Luc4E2 viability, CellTiter-Fluor fluorescence, 22 h; series mostly up to 92.4 µM;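 note: cells exposed to compounds for 22 h at 37 °C before the viability read; nearly all actives have a fitted effect of over 30% in size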; note: potency is the fitted concentration of half-maximal effect
How it was run: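 In this counter screen, compound effects on VM7Luc4E2 viability were tested in the presence of the antagonist ICI-182,780 at 10.0nM final. Compounds were dosed at 15 concentrations, exposure lasted 22hr, and the CellTiter-Fluor signal was read.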

[8] = biological target: Progesterone receptor (Homo sapiens) (UniProt P06401); test: qHTS assay to identify small molecule agonists of the progesterone receptor (PR) signaling pathway (AID 1346784; calls by dose curve; note: nearly all actives have a fitted effect of over 30% in size); conditions: PR-UAS-bla HEK293T, beta-lactamase FRET ratio, 16 h; series mostly up to 92.4 µM
Progesterone receptor (Homo sapiens), sequence (P06401 whole entry, looked up): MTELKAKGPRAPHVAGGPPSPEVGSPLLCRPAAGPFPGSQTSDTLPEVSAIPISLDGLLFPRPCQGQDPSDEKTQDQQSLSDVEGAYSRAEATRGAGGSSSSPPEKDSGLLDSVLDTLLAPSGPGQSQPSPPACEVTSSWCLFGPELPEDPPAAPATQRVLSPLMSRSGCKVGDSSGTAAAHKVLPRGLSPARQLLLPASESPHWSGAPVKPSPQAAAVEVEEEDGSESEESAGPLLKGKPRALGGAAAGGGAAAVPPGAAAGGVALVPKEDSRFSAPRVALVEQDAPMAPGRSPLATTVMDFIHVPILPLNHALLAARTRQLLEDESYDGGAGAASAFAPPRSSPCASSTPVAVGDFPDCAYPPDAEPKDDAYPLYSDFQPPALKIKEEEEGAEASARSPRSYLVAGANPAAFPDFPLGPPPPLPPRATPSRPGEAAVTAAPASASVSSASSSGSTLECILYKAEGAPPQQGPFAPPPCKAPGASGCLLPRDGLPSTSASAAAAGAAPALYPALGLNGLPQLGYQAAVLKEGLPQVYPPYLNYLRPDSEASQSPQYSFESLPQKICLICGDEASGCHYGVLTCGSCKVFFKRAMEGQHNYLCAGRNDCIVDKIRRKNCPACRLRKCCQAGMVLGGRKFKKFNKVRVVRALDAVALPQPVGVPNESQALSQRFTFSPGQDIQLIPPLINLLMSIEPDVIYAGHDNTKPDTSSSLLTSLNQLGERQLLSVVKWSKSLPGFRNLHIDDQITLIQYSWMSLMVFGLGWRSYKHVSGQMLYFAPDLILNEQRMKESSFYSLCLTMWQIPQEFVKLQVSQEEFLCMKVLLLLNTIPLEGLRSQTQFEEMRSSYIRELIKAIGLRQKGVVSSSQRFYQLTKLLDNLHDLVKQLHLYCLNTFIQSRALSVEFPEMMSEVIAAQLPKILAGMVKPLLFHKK
How it was run: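 PR-UAS-bla HEK 293T cells (beta-lactamase reporter under UAS) in 2% charcoal-stripped FBS, dosed with 23 nL compound after 6 hr, incubated 16hr at 37C. LiveBLAzer B/G FRET substrate added, fluorescence read after 2 hours.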

[9] = biological target: Progesterone receptor (Homo sapiens) (UniProt P06401); test: qHTS assay to identify small molecule antagonists of the progesterone receptor (PR) signaling pathway (AID 1346795; active = well fitted inhibition curve with a large enough effect in the signal ratio in the repeat runs, not every such curve was filed as active; the % refers to the signal ratio; note: potency is the fitted concentration of half-maximal effect); conditions: PR-UAS-bla HEK293T, beta-lactamase FRET ratio, 16 h; series mostly up to 92.4 µM
How it was run: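 PR-UAS-bla HEK293T cells with beta-lactamase reporter under UAS control, in 2% charcoal-stripped FBS, treated with compounds plus 1 nM promegestone (R5020, final) for 16 hr at 37C. Read-out: FRET beta-lactamase substrate fluorescence after 2 hr at room temperature.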

[10] = qHTS assay to identify small molecule agonists of the progesterone receptor (PR) signaling pathway - cell viability counter screen (AID 1346799; calls by dose curve; note: nearly all actives have a fitted effect of over 45% in size); conditions: PR-UAS-bla HEK293T viability, CellTiter-Glo luminescence, 16 h; series mostly up to 92.4 µM
How it was run: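 Counter screen in the PR-UAS-bla HEK293T wells (2% charcoal-stripped FBS, 16 h compound exposure at 37 C) after the bla read. CellTiter-Glo added, 30 min at room temperature, luminescence read as cell viability.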

[11] = qHTS assay to identify small molecule antagonists of the TGF-beta/Smad signaling pathway - cell viability counter screen (AID 1346824); conditions: SBE-bla HEK293T viability, CellTiter-Glo luminescence; series mostly up to 76.8 µM; note: nearly all actives have a fitted effect of over 50% in size
How it was run: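 SBE-bla HEK 293T cells were plated overnight at 37 C, then given compounds in DMSO plus TGF-beta1 (added as 0.25 ng/mL solution) for 5 hr. After the bla read, CellTiter-Glo was added to the same wells and luminescence read after 30 min at room temperature.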

[12] = qHTS assay to identify small molecule agonists of the TGF-beta/Smad signaling pathway - cell viability counter screen (AID 1346829); conditions: SBE-bla HEK293T viability, CellTiter-Glo luminescence, 5 h; series mostly up to 76.8 µM; note: top concentration of the series differs between compounds; nearly all actives have a fitted effect of over 45% in size
How it was run: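 Here the cytotoxicity of library compounds is measured in SBE-bla HEK 293T cells treated for 5 hr, using CellTiter-Glo added to wells already read for the beta-lactamase reporter.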

[13] = qHTS assay to identify small molecule agonists of the TGF-beta/Smad signaling pathway (AID 1346859; active = well fitted activation curve with a large enough effect in the signal ratio in the repeat runs, not every such curve was filed as active; the % refers to the signal ratio); conditions: SBE-bla HEK293T, TGF-beta/Smad beta-lactamase reporter, 5 h; series mostly up to 76.8 µM
How it was run: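 SBE-bla HEK293T cells plated overnight, then compound exposure for 5 h at 37 C. Beta-lactamase reporter read with LiveBLAzer B/G FRET substrate after 2 h at room temperature, fluorescence at 405 nm excitation, 460/530 nm emission.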

[14] = biological target: Thyrotropin-releasing hormone receptor (Homo sapiens) (UniProt P34981); test: qHTS assay to identify small molecule antagonists of the thyrotropin-releasing hormone receptor (TRHR) signaling pathway (AID 1346877; active = well fitted inhibition curve with a large enough effect in the repeat runs, not every such curve was filed as active); conditions: TRHR-HEK293, TRH-induced calcium fluorescence, antagonist mode; series mostly up to 51.3 µM
Thyrotropin-releasing hormone receptor (Homo sapiens), sequence (P34981 whole entry, looked up): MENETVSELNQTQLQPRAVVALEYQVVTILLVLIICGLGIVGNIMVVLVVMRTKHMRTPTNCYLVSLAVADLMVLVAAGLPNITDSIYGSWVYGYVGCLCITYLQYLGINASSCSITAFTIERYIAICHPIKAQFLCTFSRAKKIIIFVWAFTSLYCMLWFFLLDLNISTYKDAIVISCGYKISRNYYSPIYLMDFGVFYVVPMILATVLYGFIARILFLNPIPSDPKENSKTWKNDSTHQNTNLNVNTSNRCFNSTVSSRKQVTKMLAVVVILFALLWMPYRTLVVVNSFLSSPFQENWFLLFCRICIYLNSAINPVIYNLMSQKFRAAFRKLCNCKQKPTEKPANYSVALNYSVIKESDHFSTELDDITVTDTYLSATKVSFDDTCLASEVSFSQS
How it was run: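 Kinetic fluorescence (3 min, 1 s resolution) following stimulation with TRH at 1 nM final; HEK293 cells bearing human TRHR; 5 min compound preincubation at RT; concentration-response over 15 points, triplicates.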

[15] = biological target: Thyrotropin-releasing hormone receptor (Homo sapiens) (UniProt P34981); test: qHTS assay to identify small molecule agonists of the thyrotropin-releasing hormone receptor (TRHR) signaling pathway (AID 1346891; calls by dose curve); conditions: TRHR-HEK293 calcium fluorescence, agonist mode; series mostly up to 57.6 µM
How it was run: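 HEK293 cells expressing TRHR plated 18 h at 37 C/5% CO2, calcium dye-loaded 2 h at 37 C, then compound added (agonist mode); kinetic calcium fluorescence read 3 min at 1 s intervals; 15 concentrations in triplicate.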

[16] = qHTS assay to identify small molecule agonists of the estrogen receptor beta (ER-beta) signaling pathway - cell viability counter screen (AID 1259380); conditions: ER-beta-bla HEK293T viability, CellTiter-Glo luminescence, 16 h; series mostly up to 92.4 µM; note: nearly all actives have a fitted effect of over 30% in size; note: potency is the fitted concentration of half-maximal effect
How it was run: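 Steps: plate ER-beta-UAS-bla HEK293T cells, rest 6 hr; add compounds in DMSO; incubate 16 hr at 37C, 5% CO2; add FRET substrate 2 hr; add CellTiter-Glo, wait 30 min at room temperature; read luminescence.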

[17] = qHTS assay to identify small molecule antagonists of the progesterone receptor (PR) signaling pathway - cell viability counter screen (AID 1346798); conditions: PR-UAS-bla HEK293T viability, CellTiter-Glo luminescence, 16 h; series mostly up to 92.4 µM; note: nearly all actives have a fitted effect of over 50% in size
How it was run: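 PR-UAS-bla HEK293T cells, 3,000/well in 2% charcoal-stripped FBS medium, dosed with compounds plus R5020 agonist and incubated 16 h at 37C. Viability then measured in the same wells by CellTiter-Glo luminescence after 30 min at RT.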

Measured: Potency

Oc1ccc(Cc2ccccc2O)cc1
inactive: [2] | [3] | [4] | [5] | [6] | [7] | [8] | [10] | [11] | [12] | [13] | [14] | [15]
active: [1] 43.3 µM | [9] 43.8 µM and 48.6 µM

O=C(NCC1CCCCN1)c1cc(OCC(F)(F)F)ccc1OCC(F)(F)F (stereo unspecified)
19 µM (active) and inactive: [1]
inactive: [2] | [16] | [3] | [5] | [6] | [7] | [8] | [9] | [17] | [10] | [11] | [12] | [13] | [14] | [15]

OB(O)O
inactive: [1] | [16] | [3] | [4] | [5] | [6] | [7] | [8] | [9] | [17] | [10] | [11] | [12] | [13] | [14] | [15]

Clc1cccc(Cl)c1NC1=NCCN1
inactive: [1] | [16] | [3] | [5] | [6] | [7] | [8] | [17] | [10] | [11] | [12] | [13]

NC(=O)c1ncn([C@@H]2O[C@H](CO)[C@@H](O)[C@H]2O)n1
inactive: [1] | [2] | [16] | [3] | [7] | [8] | [9] | [11] | [12] | [13] | [14] | [15]

O=c1n(CCCN2CCN(c3cccc(Cl)c3)CC2)nc2ccccn12
active: [16] 24.3 µM
inactive: [1] | [3] | [5] | [6] | [7] | [8] | [17] | [10] | [11] | [12] | [13]

OC[C@H]1O[C@@H](Oc2ccc(O)cc2)[C@H](O)[C@@H](O)[C@@H]1O
inactive: [1] | [2] | [16] | [3] | [4] | [5] | [6] | [7] | [8] | [9] | [17] | [10] | [11] | [12] | [13] | [14] | [15]

COc1ccc2cc3[n+](cc2c1OC)CCc1cc2c(cc1-3)OCO2
active: [16] 48.9 µM | [7] 27.5 µM and 26.6 µM
inactive: [1] | [4] | [8] | [17] | [11] | [12] | [13] | [14] | [15]

O=C(O)C1=NN(c2ccc(S(=O)(=O)O)cc2)C(=O)C1
inactive: [1] | [2] | [16] | [3] | [4] | [5] | [6] | [7] | [8] | [9] | [17] | [10] | [11] | [12] | [13] | [14] | [15]

CC[N+](CC)(CC(=O)Nc1c(C)cccc1C)Cc1ccccc1
inactive: [1] | [16] | [5] | [6] | [7] | [8] | [17] | [10] | [11] | [12] | [13]

O=C1O[C@H]([C@H](O)CO)C(O)=C1O
inactive: [1] | [16] | [3] | [5] | [6] | [7] | [8] | [17] | [10] | [11] | [12] | [13]

O=C1OC(=O)c2c(Cl)c(Cl)c(Cl)c(Cl)c21
inactive: [1] | [2] | [16] | [3] | [5] | [6] | [7] | [8] | [17] | [10] | [11] | [12] | [13] | [14] | [15]

From PubChem BioAssay (Tox21)
